This passage reports z-score and composite z-score results from PubChem BioAssay.

Assay [1] in a line: HepG2 liver cancer cell viability effects, profiling panel, resazurin fluorescence, 24 h, PK04 Diversity Set (AID 1172). Note: test concentration not given here. Particulars: higher = more signal. (In general: Resazurin is reduced to fluorescent resorufin, in cell work by metabolically active cells.)
Assay [2] can be described thus: basal S. cerevisiae growth modulation, no modifier, primary screen, OD600, strain BY4716, 24 h, basal condition (AID 1173). Particulars: OD600, 24 h, higher = more signal, called active from +8 up or from −8 down.
The nature of assay [3]: MM1S myeloma cell viability, profiling panel, resazurin fluorescence, basal, 24 h, PK04 Diversity Set (AID 1174).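 Note: MM1S multiple myeloma cell line; test concentration not given here.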 Particulars: higher = more signal, called active from +8 up or from −8 down.
In assay [4] the target is Dihydroorotate dehydrogenase (quinone), mitochondrial (Plasmodium falciparum (isolate 3D7)) (UniProt Q08210). Description: PfDHODH enzyme inhibitors, primary screen, biochemical, C-terminal His tag, absorbance 600 nm (AID 1175).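 Note: recombinant parasite enzyme with a five histidine tag at its C terminus; test concentration not given here.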 Particulars: DCIP absorbance 600 nm, higher = more signal, called active from +8 up or from −8 down.
Dihydroorotate dehydrogenase (quinone), mitochondrial (Plasmodium falciparum (isolate 3D7)), sequence (Q08210 whole entry, looked up): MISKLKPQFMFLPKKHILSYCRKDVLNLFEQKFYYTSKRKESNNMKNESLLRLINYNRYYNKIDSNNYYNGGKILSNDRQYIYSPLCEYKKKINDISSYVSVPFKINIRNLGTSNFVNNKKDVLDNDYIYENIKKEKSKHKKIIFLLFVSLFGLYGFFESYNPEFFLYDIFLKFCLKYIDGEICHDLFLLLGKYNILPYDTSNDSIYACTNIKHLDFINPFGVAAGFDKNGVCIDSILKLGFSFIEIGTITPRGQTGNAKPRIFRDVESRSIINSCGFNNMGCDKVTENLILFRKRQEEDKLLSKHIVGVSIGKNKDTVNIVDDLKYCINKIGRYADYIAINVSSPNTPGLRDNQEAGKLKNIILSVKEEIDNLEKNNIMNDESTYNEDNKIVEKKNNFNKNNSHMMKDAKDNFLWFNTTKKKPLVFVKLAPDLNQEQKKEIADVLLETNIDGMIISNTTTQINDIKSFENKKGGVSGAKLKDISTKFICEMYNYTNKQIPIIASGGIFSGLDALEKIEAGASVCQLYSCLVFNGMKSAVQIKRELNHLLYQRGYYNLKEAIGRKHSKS
Assay [5] in a line: P. aeruginosa biofilm formation inhibitors, primary screen, strain PAO1, LB-PBS medium, absorbance 600 nm (AID 1176). Note: test concentration not given here. Particulars: P. aeruginosa PAO1 growth/biofilm, A600, 12 h; higher = more signal.
Assay [6] is described as follows: S. cerevisiae RM11-1a growth modifiers, primary screen, strain RM11-1a, OD600, basal, 24 h (AID 1177).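 Note: cultures grown under basal conditions with no added stressor; test concentration not given here.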 Particulars: OD600, 24 h, higher = more signal, called active from +8 up or from −8 down.
A short description of assay [7]: E. coli acrAB mutant growth effects, primary screen, E. coli filamentation inducers, strain DRC39, OD650, 24 h (AID 1178).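 Note: growth measured as culture turbidity by optical density at 650 nm; test concentration not given here.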 Particulars: higher = more signal, called active from +8 up or from −8 down.
Assay [8] can be described thus: E. coli acrAB mutant growth effects, primary screen, E. coli filamentation inducers, strain DRC39, OD650, 48 h (AID 1179).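 Note: screen aims at cell division blockers that make cells filament.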 Particulars: E. coli DRC39 delta-acrAB growth, higher = more signal, called active from +8 up or from −8 down.
A short description of assay [9]: RPMI8226 myeloma cell viability, profiling panel, resazurin fluorescence, basal, 24 h, PK04 Diversity Set (AID 1180).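 Note: RPMI8826 multiple myeloma cell line at 5000 cells per well; test concentration not given here.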 Particulars: higher = more signal.
Assay [10] has as its target E3 ubiquitin-protein ligase XIAP (Homo sapiens) (UniProt P98170). The assay can be described thus: XIAP binders, primary screen, biophysical, small-molecule microarray, fluorescence 635 nm (AID 1181).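 Note: score merges 667 nm emission and signal to noise over triplicate slides.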 Particulars: small-molecule microarray binding, higher = more signal.

SMILES strings stand for the structures. The source made the active and inactive calls. Unless noted, the rule behind the calls is not given here.

E3 ubiquitin-protein ligase XIAP (Homo sapiens), sequence (P98170 whole entry, looked up): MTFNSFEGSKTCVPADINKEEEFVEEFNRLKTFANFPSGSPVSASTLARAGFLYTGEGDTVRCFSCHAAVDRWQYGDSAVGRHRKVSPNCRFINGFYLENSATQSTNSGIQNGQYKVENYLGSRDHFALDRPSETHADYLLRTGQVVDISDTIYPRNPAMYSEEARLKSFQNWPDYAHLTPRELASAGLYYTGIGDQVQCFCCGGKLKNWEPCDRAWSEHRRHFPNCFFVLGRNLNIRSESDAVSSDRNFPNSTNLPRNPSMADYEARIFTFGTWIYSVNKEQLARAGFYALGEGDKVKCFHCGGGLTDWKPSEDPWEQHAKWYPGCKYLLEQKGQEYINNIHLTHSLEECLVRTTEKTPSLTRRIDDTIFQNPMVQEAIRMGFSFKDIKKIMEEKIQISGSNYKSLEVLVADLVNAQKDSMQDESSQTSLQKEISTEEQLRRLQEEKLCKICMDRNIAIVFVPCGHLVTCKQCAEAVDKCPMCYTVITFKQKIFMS

`COCCCNC(=O)[C@]1(Cc2ccccc2CN=[N+]=[N-])N=C(c2ccc(OCCCO)cc2)O[C@@H]1c1ccccc1N=[N+]=[N-]`: the z-score in assay [1] was -1.99; in [2] it was 0.234 (inactive); in [3] it was -4.37 (inactive); in [5], 1.24 (inactive); in assay [6] it was 0.995 (inactive); in assay [7], 0.703 (inactive). Further, the z-score was 0.692 (inactive) in [8] and -3.63 in assay [9]. Besides, the composite z-score was 0.553 (inactive) in [4] and 0.43 in assay [10].

With `COC(=O)[C@@]1(Cc2ccc(F)cc2)[C@H]2c3cc(C(=O)N(C)C)n(Cc4ccc(C(F)(F)F)nc4)c3C[C@H]2CN1C(=O)c1ccccc1`, the z-score was -0.575 in [1]; 0.512 (inactive) in assay [2]; -1.04 (inactive) in assay [3]; -0.359 (inactive) in [5]; 0.337 (inactive) in [6]; -0.532 (inactive) in [7]. In addition, the z-score is -0.171 (inactive) in [8] and -0.912 in assay [9]. In addition, the composite z-score in assay [4] is 0.0058 (inactive); in [10], 0.109.

`CC(C)C(=C=CC[C@H](O)c1cccc(OCCO)c1)C[C@H](O)c1ccccn1`: the z-score in assay [1] was 1.91; in assay [2] it was 0.589 (inactive); in assay [3] it was 0.106 (inactive); in [5], 0.625 (inactive); in [6], -0.69 (inactive); in [7], 1.61 (inactive). Moreover, the z-score in [8] was 1.5 (inactive); in assay [9], 0.681. The composite z-score in assay [4] is -0.332 (inactive); in assay [10] it was 0.0436.

On to `C=CCNC(=O)[C@@H]1[C@H]2C(=O)O[C@H](c3ccccc3)[C@H](c3ccccc3)N2[C@H](c2ccc(O)cc2)[C@@]12C(=O)N(C(=O)OCCOC)c1ccc(C#CCC(C(=O)OC)C(=O)OC)cc12`, for which the z-score in assay [1] was 0.475; in assay [2] it was -0.17 (inactive); in assay [3], 0.716 (inactive); in assay [5], 0.089 (inactive); in assay [6], 1.88 (inactive); in [7], 1.09 (inactive). Further, the z-score is 0.666 (inactive) in assay [8] and -1.73 in assay [9]. Also, the results for the composite z-score in [4] and in assay [10] were -2.5 (inactive) and 0.0859, respectively.

`CC(C)Cc1ccc(CN2CC[C@@H](NC(=O)c3ccccc3)C2)cc1`: the z-score is -0.375 in [1]; -7.1 (inactive) in assay [2]; -0.18 (inactive) in [3]; -0.0248 (inactive) in [5]; 2.05 (inactive) in assay [6]; 0.295 (inactive) in assay [7]. Further, the z-score in [8] was 0.118 (inactive); in assay [9] it was -0.193. Besides, the figures for the composite z-score in [4] and in [10] were 0.228 (inactive) and -0.135, respectively.

Consider `COC(=O)C(CC#Cc1ccc2c(c1)[C@]1(C(=O)N2)[C@H](C(=O)N2CCN(c3ncccn3)CC2)[C@H]2C(=O)O[C@H](c3ccccc3)[C@H](c3ccccc3)N2[C@@H]1c1ccc(O)cc1)C(=O)OC`, for which the z-score is -0.146 in assay [1]; 0.586 (inactive) in assay [2]; 0.235 (inactive) in assay [3]; 1.67 (inactive) in assay [5]; 1.25 (inactive) in assay [6]; 0.167 (inactive) in assay [7]. The z-score in [8] is 0.26 (inactive); in assay [9], -1.47. For the same compound, the composite z-score is -15.3 (active) in assay [4] and 0.309 in assay [10].

Regarding `Cc1c(NC(=O)/C(C#N)=C/C=C/c2ccc([N+](=O)[O-])cc2)c(=O)n(-c2ccccc2)n1C`, the z-score was -0.559 in assay [1]; -0.546 (inactive) in [2]; 0.11 (inactive) in assay [3]; -0.736 (inactive) in assay [5]; -0.254 (inactive) in assay [6]; -0.465 (inactive) in [7]. For the same compound, the z-score in assay [8] was -0.412 (inactive); in [9], 0.664. Further, the composite z-score was 0.142 (inactive) in assay [4] and -0.0581 in assay [10].

Take `C=CCOC(=O)[C@H]1[C@@H]2C(=O)O[C@@H](c3ccccc3)[C@@H](c3ccccc3)N2[C@@H](c2ccc(OCCOC(=O)[C@H]3C[C@H]4C(=O)NCC(=O)N4[C@H]3c3cccc(OCCO)c3)cc2)[C@]12C(=O)Nc1ccc(I)cc12`: the z-score in assay [1] was -0.199; in assay [2], 1.18 (inactive); in assay [3] it was 0.265 (inactive); in assay [5], 1.88 (inactive); in [6], 1.5 (inactive); in [7], -0.274 (inactive). The z-score in [8] is 0.765 (inactive); in [9], 0.973. The figures for the composite z-score in assay [4] and in assay [10] were 0.603 (inactive) and 0.0431, respectively.

For the compound `Cc1ccc(S[C@]2(C(=O)NCCN3CCOCC3)CC(=O)N(C(C)C)[C@@H]2c2ccc(CO)cc2I)cc1`, the z-score is 0.124 in [1]; -3.26 (inactive) in assay [2]; -2.29 (inactive) in [3]; 0.553 (inactive) in assay [5]; -2.93 (inactive) in assay [6]; 1.16 (inactive) in assay [7]. Besides, the z-score in assay [8] was 1.65 (inactive); in [9], -1.83. Further, the composite z-score in assay [4] is -2.11 (inactive); in [10], -0.0304.

Regarding `Cc1ccc(S[C@]2(C(=O)NCc3ccccc3)CC(=O)N(Cc3ccccc3C(F)(F)F)[C@@H]2c2ccc(CO)cc2I)cc1`, the z-score in assay [1] is 0.213; in assay [2], -5.1 (inactive); in assay [3] it was -2.36 (inactive); in assay [5], -0.239 (inactive); in assay [6], -1.54 (inactive); in assay [7], 0.506 (inactive). Besides, the z-score in assay [8] is -0.0277 (inactive); in [9], -1.28. For the same compound, the results for the composite z-score in assay [4] and in assay [10] were -1.44 (inactive) and -0.135, respectively.

On to `C=CC[C@]1(C(N)=O)N=C(c2ccc(OCCCO)cc2)O[C@H]1c1ccccc1N=[N+]=[N-]`, for which the z-score in [1] is 0.021; in assay [2], -0.925 (inactive); in assay [3] it was -0.362 (inactive); in [5], 0.274 (inactive); in [6], 1.32 (inactive); in assay [7], 2.12 (inactive). For the same compound, the z-score was 2 (inactive) in [8] and -0.733 in assay [9]. Also, the composite z-score is 0.315 (inactive) in [4] and 0.217 in [10].

With `CCCCCN1CC=CC23O[C@@H]4/C=C\CCCOC(=O)C4[C@H]2C(=O)N(CCO)[C@@H]3C1=O` (stereo not given in full), the z-score in [1] was -0.192; in assay [2] it was -1.2 (inactive); in assay [3] it was 1.22 (inactive); in [5], 0.938 (inactive); in [6], -0.843 (inactive); in assay [7], 0.859 (inactive). Moreover, the z-score was 0.188 (inactive) in assay [8] and 0.936 in assay [9]. Besides, the composite z-score in [4] is -0.195 (inactive); in assay [10], -0.0918.
